PubChem BioAssay AID2284092 (EPA ToxCast)
Activity calls are given as the source filed them. How the source made its calls: active means hit-call score of the fitted dose curve at least 0.9, where 1 is the maximum; inactive means score below 0.9.

What follows are molecules tested against Glycogen synthase kinase-3 beta (Homo sapiens) (UniProt P49841) (assay: ERF_FR_ENZ_hGSK3b: Eurofins (ERF) Enzymatic Radiometric [Km ATP] KinaseProfiler LeadHunter Assay for human GSK3beta (GSK3B) CMGC Kinase).
Protocol: ERF_FR_ENZ_hGSK3b is a biochemical, single-readout assay that uses extracted gene-proteins in a cell-free assay. Measurements were taken 1.5 hour after chemical dosing in a 96-well plate. See GSK3beta Human CMGC Kinase Enzymatic LANCE Assay [Km ATP], Cerep.ERF_FR_ENZ_hGSK3b is an assay component calculated from the ERF_FR_ENZ_hGSK3b assay. It is designed to measure enzyme activity using a type of enzyme reporter as detected by fluorescence intensity with LANCE technology.Data from the assay component ERF_FR_ENZ_hGSK3b was analyzed at the assay endpoint, ERF_FR_ENZ_hGSK3b, in the positive analysis fitting direction relative to DMSO as the negative control and baseline of activity. Using a type of enzyme reporter, loss-of-signal activity can be used to understand changes in enzymatic activity as they relate to gene GSK3B. To generalize the intended target to other relatable targets, this assay endpoint is annotated to the kinase intended target family, where the subfamily is serine/threonine kinase.
GSK3b (h) is incubated with 8 mM MOPS pH 7.0, 0.2 mM EDTA, 20 uM […](p) EDEEE (phospho GS2 peptide), 10 mM MgAcetate and [gamma-33P]-ATP (specific activity and concentration as required). The reaction is initiated by the addition of the Mg/ATP mix. After incubation for 40 minutes at room temperature, the reaction is stopped by the addition of phosphoric acid to a concentration of 0.5%. […]

Sequence of Glycogen synthase kinase-3 beta (Homo sapiens) (P49841 whole entry, looked up): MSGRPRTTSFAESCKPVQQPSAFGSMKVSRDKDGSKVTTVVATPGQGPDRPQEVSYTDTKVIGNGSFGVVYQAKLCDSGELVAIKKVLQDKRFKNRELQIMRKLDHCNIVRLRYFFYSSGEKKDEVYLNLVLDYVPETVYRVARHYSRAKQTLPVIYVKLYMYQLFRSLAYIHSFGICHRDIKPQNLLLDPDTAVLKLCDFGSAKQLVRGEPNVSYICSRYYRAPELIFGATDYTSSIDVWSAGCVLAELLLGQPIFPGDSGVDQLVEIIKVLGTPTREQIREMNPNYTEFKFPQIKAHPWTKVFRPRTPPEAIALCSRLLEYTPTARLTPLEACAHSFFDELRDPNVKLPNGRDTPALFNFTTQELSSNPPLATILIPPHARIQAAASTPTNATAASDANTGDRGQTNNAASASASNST

Row | Compound | AC50
1 | O=C(/C=C/c1ccc(O)cc1)CC(=O)/C=C/c1ccc(O)cc1 | 2140 nM (active)
